# Laboratory results published in PubChem BioAssay (NCI).
# This is part of a sample that, as a whole, favours compounds with a hit. Of some 79,000 tested, about 15% had one in any assay. A number with no mark means an inactive call. Calls of active or inactive are those of the source. No stated cut-off is given here; in the data, active means growth inhibition above about 70%; inactive means the rest.
# Test: NCI Yeast Anticancer Drug Screen. Data for the mlh1 rad18 strain (AID 175)
# Details: S. cerevisiae mlh1 rad18 strain growth inhibition; at 50.0 µM; hits give high values
# Summary of the method: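 Compound-treated yeast growth, normalised to vehicle controls. Strain bears defined DNA repair mutations.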
row,Compound,growth inhibition
1,c1cnc(NC(Nc2ncccn2)c2ccco2)nc1,-10.4%
2,O=C(NCCNC(=O)c1cccc([N+](=O)[O-])c1O)c1cccc([N+](=O)[O-])c1O,11.8%
3,C[N+](C)(C)CC(=O)N/N=C(/C=C/c1ccccc1)CC1OC(=O)c2ccccc21 (stereo not given),3.9%
4,C/C=C(/c1ccccc1)c1ccc(N(C)C)cc1,4.35%
5,O=C(O)c1c[nH]c2cc(O)ccc2c1=O,-2.7%
6,O=C1CC(N2CCOCC2)c2ccccc21 (stereo not given),14.2%
7,CCn1cnc2c(=O)n(C)c(=O)n(C)c21,-0.95%
8,O=C(OC(=O)c1cccc(Br)c1)c1cccc(Br)c1,1%
9,N#CC12CCC(O)C(CC1)C2=O (stereo not given),20.6%
10,Cc1ccc2ccccc2[n+]1CC(=O)c1ccc2c(c1)OCO2,10.7%
11,CC(=O)Nc1ccc(Cc2[nH]c(=O)[nH]c(=O)c2Br)cc1,-16.2%
12,O=C(c1ccccc1Cl)c1ccc2ccccc2c1C(=O)O,2.95%
13,O=C1CC2CC1C1C(=O)OC(=O)C21 (stereo not given),-8.6%
14,CCC(CC)C(=O)OC1CCCCC1C(C)C (stereo not given),0.35%
15,O=[N+]([O-])C1C2CCC(C2)C1c1ccccc1 (stereo not given),-0.2%
16,CCC1=NS(=O)(=O)c2c(ncn2C)N1,1.35%
17,O=C(O)C/C(=C\c1ccccc1)C(=O)O,-30.9%
18,CC(C)(C)c1ccc(Oc2nc(Oc3ccc(C(C)(C)C)cc3)nc(Oc3ccc(C(C)(C)C)cc3)n2)cc1,11.2%
19,S=c1[nH]nc(SCc2ccc(Cl)cc2Cl)c2[nH]cnc12,-6%
20,Cc1ccc(OS(=O)(=O)c2ccccc2)cc1,36.6%

row,Compound,growth inhibition
1,O=C(/C=C/c1ccccc1)/C=N/N1C(=S)N(c2ccccc2)C(=Nc2ccccc2)C1=Nc1ccccc1,-21.6%
2,Cn1c(=O)c2[nH]c(CC3=CCCCC3)nc2n(C)c1=O,21.6%
3,[O-]c1c[n+](CCCC[n+]2cc([O-])on2)no1,-1.95%
4,CCOP(=O)(OCC)/C(C#N)=C/c1ccc2ccccc2c1,-13.6%
5,C=C(Cl)C(Cl)(CBr)CCC(Cl)C(C)C (stereo not given),72% (active)
6,CCCNC(=O)Nc1ccc(OCC)cc1,5.5%
7,Nc1nc(-c2ccccc2)[nH]c(=O)n1,-33%
8,O=[N+]([O-])c1ccc2c(c1)/C(=N/O)CCC2,4.05%
9,CNC(=O)OCc1c(COC(=O)NC)c2n(c1C)CCS2(=O)=O,15.2%
10,Cc1nn(C(=O)c2ccc(Cl)cc2)c2c1C(c1ccccc1O)SC(N)=N2 (stereo not given),-25.1%
11,CC(C)CCC[C@@H](C)[C@H]1CC[C@H]2[C@@H]3CC=C4C[C@@H]([n+]5ccccc5)CC[C@]4(C)[C@H]3CC[C@]12C,-7.55%
12,Cc1ccc2nc(-c3ccc(CSC(=N)N)cc3)oc(=O)c2c1,42%
13,CC1=CCC(CC(=O)O)C1(C)C (stereo not given),-5%
14,CCCCc1c2c(nc3c1CCC/C3=C\c1ccccc1)C(=O)CCC2,18.1%
15,O=CC1OC(c2ccccc2)OC1C1OC(c2ccccc2)OC1C=O (stereo not given),22.8%
16,CCC1(CC)C(=O)OC(=O)C1(CC)CC,-10.4%
17,C=CC(=NC(C)C)N(C)c1ccccc1,-1.8%
18,ClC1=CC(Cl)=C2N=C(N3CCCC3)N=C3N=C(N4CCCC4)N=C1N32,4.55%
19,COC(=O)/C(=N\NC(N)=O)C(C#N)c1ccccc1 (stereo not given),-4.8%
20,FC(F)/C=C\c1ccccc1,6.9%
